Data on 30 molecules can be found in PubChem BioAssay (NCATS).

Assay [1] in a line: NS1 protein of Zika virus - qHTS assay to identify small molecule inhibitors in human HEK 293 cells (AID 1347053). Also: series mostly up to about 46 µM; nearly all actives have a fitted effect of over 55% in size. An outline of the steps:
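Inhibition of NS1 expression was scored in HEK 293 cells given compound 1 h ahead of MR766 virus (MOI = 0.5). Following 24 h at 37 C, two anti-NS1 antibodies generated a TR-FRET signal, scaled between uninfected and infected controls.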
Background: In qHTS, concentration-response curves come from the screen itself.

The target of assay [2] is T1, Tyrosine-protein phosphatase non-receptor type substrate 1 (Homo sapiens) + Leukocyte surface antigen CD47 (Homo sapiens) (UniProt P78324+Q08722). Nature of the assay: CD47-SIRPalpha protein protein interaction - LANCE assay qHTS validation (AID 1347057; active = well fitted curve in the direction sought with a large enough effect in the signal ratio, with a control signal flat, not every such curve was filed as active; the % refers to the signal ratio; also: series mostly up to about 38 µM). An outline of the steps:
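First, His-tagged CD47 and Eu-labelled anti-His antibody met the compound for 30 min; next, site-specifically biotinylated SIRPalpha was added for 30 min; finally streptavidin-APC was added before reading the TR-FRET ratio.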
Background: Time-resolved FRET reads energy transfer from a long-lived donor to a nearby acceptor.

Assay [3] concerns the target T1, Tyrosine-protein phosphatase non-receptor type substrate 1 (Homo sapiens) + Leukocyte surface antigen CD47 (Homo sapiens). Nature of the assay: CD47-SIRPalpha protein protein interaction - HTRF assay qHTS validation (AID 1347058; active = well fitted curve in the direction sought with a large enough effect in the signal ratio, not every such curve was filed as active; the % refers to the signal ratio; also: series mostly up to about 38 µM). An outline of the steps:
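TR-FRET read (Ch1/Ch2 ratio) of soluble extracellular CD47 and Avi-biotinylated SIRPalpha domains in PBS pH 7.4 with 0.05% IGEPAL; 7-point compound titration. Sequential 30 min room-temperature steps; non-biotinylated SIRPalpha as control inhibitor.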

Assay [4] addresses Parathyroid hormone/parathyroid hormone-related peptide receptor (Homo sapiens) (UniProt Q03431). Nature of the assay: qHTS for PTHR1 Agonists: Optimization Screen against the NCGC LOPAC library (AID 1347079).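 Also: GloSensor cAMP luminescence in HEK-293 GP2 cells expressing human PTHR1 with IBMX.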 Also: potency is read from the fitted curve at half-maximal effect. An outline of the steps: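 Agonist readout: GloSensor cAMP luminescence, read after 15 min at room temperature. HEK-293-derived GP2 line carries PTHR1; compounds tested as a titration for 1 hr at 37C in presence of IBMX. M-PTH (1-15) served as control.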

The target of assay [5] is N-terminal Xaa-Pro-Lys N-methyltransferase 1 (Homo sapiens) (UniProt Q9BV86). Nature of the assay: qHTS Assay for Inhibitors of N-terminal methyltransferase 1 (NTMT1): LOPAC validation of the NTMT1 SAHH-coupled ThioGlo3 Assay (AID 1347143). Also: nearly all actives have a fitted effect of over 70% in size. Also: potency is read from the fitted curve at half-maximal effect. An outline of the steps: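 Fluorescence read-out (excitation 340nm, emission 450nm) of SAH-derived thiol, measured via SAHH coupling and ThioGlo3, taken immediately and after a 30 min room-temperature reaction, then normalized to the background read. Enzyme: NTMT1 at 125nM; cofactor SAM 100uM in the added reagent.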

The test system of assay [6] is Zika virus NS2B-NS3 protease (unlinked). Briefly: Optimization of GU AMC qHTS for Zika virus inhibitors: Unlinked NS2B-NS3 protease assay (AID 1347151). Also: nearly all actives have a fitted effect of over 80% in size. Also: potency is read from the fitted curve at half-maximal effect. A digest of the protocol:
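Noncovalent complex of NS2B hydrophilic domain and NS3 protease domain, 25 nM final, in 10 mM Tris-HCl pH 8.0, 0.01% Tween 20. AMC fluorescence change over 15 min at room temperature was fitted to a 4-parameter Hill equation.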

The target of assay [7] is T1, Tyrosine-protein phosphatase non-receptor type substrate 1 (Homo sapiens) + Leukocyte surface antigen CD47 (Homo sapiens). Nature of the assay: CD47-SIRPalpha protein protein interaction - Alpha assay qHTS validation (AID 1347059).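 Also: bead proximity luminescence from CD47 binding SIRPalpha after compound preincubation with SIRPalpha.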 A digest of the protocol:
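Soluble extracellular domains: Avi-tag biotinylated SIRPalpha (25 nM) preincubated 30 min RT with compound, then 6His-CD47 (12.5 nM) 30 min; Ni-NTA acceptor and streptavidin donor beads (10 ug/mL) 30 min, AlphaScreen read. PBS pH 7.4, 0.05% IGEPAL.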

A further assay has as its target Furin (Homo sapiens) (UniProt P09958). Briefly: Furin counterscreen qHTS for Zika virus inhibitors (AID 1347149).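 Also: purified recombinant full-length human furin enzyme at 5 nM; fluorescence gain from furin cutting a BOC-RVRR-AMC peptide substrate over 15 min; top concentration of the series differs between compounds; nearly all actives have a fitted effect of over 70% in size.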 A digest of the protocol:
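Fluorogenic cleavage of BOC-RVRR-AMC (2 microM final, Km ~15 µM) was monitored (ex 340, em 450 nm) at 37C after 15 min RT preincubation of 5 nM furin with compounds in HEPES pH 7.0 buffer with CaCl2 and Triton X-100. Percent inhibition was fitted to a 4-parameter Hill curve.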
(The purpose of a counterscreen is to sort out artefacts and off-target activity.)

In assay [8] the test system is Zika virus NS2B-NS3 protease (linked construct). Nature of the assay: Confirmatory screen NINDS AMC qHTS for Zika virus inhibitors (AID 1347152).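 Also: AMC fluorescence gain from cleaved Bz-Nle-KRR-AMC substrate over 15 min; top concentration of the series differs between compounds; nearly all actives have a fitted effect of over 70% in size.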 An outline of the steps: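 Purified NS2B-NS3 protease with NS2B hydrophilic domain linked to NS3 protease domain by flexible linker, 1 nM final in 10 mM Tris-HCl pH 8.0, 0.01% Tween 20. Compounds preincubated 15 min, room temperature; Bz-Nle-KRR-AMC 10 microM (Km 18.3 µM); 15-min fluorescence change, 4-parameter Hill fit.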

Assay [9] concerns Zika virus NS2B-NS3 protease (unlinked complex). Briefly: Confirmatory screen GU AMC qHTS for Zika virus inhibitors (AID 1347153). Also: nearly all actives have a fitted effect of over 70% in size. An outline of the steps: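 Compounds were preincubated 15 min at room temperature with 25 nM noncovalent NS2B-NS3 protease at pH 8.0; AMC substrate added at 10 microM and 15-min fluorescence gain (340/450 nm) converted to percent inhibition, fitted 4-parameter.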

Records with an inconclusive call do not appear. Active and inactive are the calls of the source. Unless noted, calls follow the shape of the dose curve; as a rule, active = well fitted curve in the direction sought with a large enough effect; inconclusive = small, poorly fitted or top-dose-only effect, or another doubt; inactive = no such curve, though single readings can be large; an effect the other way counts as inactive or inconclusive.

Sequence of Parathyroid hormone/parathyroid hormone-related peptide receptor (Homo sapiens) (Q03431 whole entry, looked up): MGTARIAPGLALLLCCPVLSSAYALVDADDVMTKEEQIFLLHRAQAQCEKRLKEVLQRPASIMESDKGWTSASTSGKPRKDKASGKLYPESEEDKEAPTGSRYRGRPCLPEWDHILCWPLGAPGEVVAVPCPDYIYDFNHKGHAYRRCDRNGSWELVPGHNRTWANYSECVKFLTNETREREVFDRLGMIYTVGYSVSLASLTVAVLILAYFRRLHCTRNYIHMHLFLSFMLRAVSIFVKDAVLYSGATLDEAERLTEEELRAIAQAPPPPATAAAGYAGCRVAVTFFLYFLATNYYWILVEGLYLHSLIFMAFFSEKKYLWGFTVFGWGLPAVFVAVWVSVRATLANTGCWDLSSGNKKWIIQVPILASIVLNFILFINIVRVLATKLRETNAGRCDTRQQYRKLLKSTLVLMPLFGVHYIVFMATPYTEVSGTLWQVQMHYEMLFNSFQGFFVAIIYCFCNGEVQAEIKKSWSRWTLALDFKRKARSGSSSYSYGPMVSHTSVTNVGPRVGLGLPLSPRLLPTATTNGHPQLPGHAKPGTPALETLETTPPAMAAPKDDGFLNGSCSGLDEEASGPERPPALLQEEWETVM
Sequence of Furin (Homo sapiens) (P09958 whole entry, looked up): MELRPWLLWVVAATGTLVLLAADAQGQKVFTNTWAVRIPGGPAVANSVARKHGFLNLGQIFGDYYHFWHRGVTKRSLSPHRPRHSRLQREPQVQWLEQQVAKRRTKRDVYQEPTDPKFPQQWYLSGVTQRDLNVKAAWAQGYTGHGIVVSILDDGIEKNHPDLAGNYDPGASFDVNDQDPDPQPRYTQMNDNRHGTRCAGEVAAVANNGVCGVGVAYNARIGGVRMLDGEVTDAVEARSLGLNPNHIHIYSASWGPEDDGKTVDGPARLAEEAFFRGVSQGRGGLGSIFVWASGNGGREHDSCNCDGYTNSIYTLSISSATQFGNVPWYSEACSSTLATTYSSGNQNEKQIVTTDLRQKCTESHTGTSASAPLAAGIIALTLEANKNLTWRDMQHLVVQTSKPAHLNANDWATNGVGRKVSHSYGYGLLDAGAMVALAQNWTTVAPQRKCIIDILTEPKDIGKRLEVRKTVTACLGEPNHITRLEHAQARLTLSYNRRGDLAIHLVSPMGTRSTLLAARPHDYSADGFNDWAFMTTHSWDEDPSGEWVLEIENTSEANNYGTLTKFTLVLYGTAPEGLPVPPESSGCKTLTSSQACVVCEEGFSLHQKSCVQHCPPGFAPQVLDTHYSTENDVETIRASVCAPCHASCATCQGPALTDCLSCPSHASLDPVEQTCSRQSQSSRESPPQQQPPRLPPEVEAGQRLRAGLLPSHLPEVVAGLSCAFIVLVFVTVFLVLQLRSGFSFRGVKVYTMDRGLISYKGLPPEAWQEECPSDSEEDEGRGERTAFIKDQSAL
Sequence of N-terminal Xaa-Pro-Lys N-methyltransferase 1 (Homo sapiens) (Q9BV86 whole entry, looked up): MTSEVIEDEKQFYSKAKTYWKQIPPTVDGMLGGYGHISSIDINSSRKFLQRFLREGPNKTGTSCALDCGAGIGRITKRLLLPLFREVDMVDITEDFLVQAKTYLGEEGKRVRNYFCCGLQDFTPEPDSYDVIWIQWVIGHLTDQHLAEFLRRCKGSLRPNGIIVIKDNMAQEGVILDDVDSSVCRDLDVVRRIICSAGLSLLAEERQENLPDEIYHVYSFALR
T1 sequence (P78324 whole entry, looked up): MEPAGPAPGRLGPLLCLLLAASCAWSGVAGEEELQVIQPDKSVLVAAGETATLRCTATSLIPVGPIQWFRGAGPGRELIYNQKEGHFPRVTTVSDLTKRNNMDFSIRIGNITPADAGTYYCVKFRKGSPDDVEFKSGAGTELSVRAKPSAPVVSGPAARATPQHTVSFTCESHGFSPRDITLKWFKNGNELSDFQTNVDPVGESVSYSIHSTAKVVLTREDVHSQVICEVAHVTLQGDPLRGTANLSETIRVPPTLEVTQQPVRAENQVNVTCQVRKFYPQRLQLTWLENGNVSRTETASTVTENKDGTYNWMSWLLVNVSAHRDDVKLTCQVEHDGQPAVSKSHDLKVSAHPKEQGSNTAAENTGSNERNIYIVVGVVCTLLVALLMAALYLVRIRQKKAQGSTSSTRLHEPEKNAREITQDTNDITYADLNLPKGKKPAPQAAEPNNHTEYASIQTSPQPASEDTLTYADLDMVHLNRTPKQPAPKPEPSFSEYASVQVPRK
T1 sequence (Q08722 whole entry, looked up): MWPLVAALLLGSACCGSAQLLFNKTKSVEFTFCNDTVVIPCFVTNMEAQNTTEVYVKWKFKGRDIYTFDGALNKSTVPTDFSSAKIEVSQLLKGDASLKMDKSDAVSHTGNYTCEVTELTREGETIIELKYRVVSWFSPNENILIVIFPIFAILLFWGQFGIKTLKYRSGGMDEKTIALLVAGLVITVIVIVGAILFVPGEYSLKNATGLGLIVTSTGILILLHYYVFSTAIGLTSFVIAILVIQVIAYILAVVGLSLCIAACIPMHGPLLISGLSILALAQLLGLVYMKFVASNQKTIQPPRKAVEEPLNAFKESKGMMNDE

In the case of `CCSC(=N)N`, the Potency result in assay [1], in assay [2], in assay [4], in [5] and in [6] was “inactive” each time. In addition, in assay [3], the result was inactive.
For `CN1CCc2cc(Cl)c(O)cc2[C@@H](c2ccccc2)C1`, the Potency result in assay [1], in assay [2], in assay [7], in assay [4] and in [6] was “inactive” each time. In assay [3], the result was inactive.
As for `Cc1cc2c(cc1Cl)N(C(=O)Nc1ccnc3ccccc13)CC2`, the Potency entry in assay [1], in [2], in [4], in assay [5] and in assay [6] was “inactive” each time. For the same molecule, the result in assay [3] was inactive.
In the case of `O=c1[nH]c(=O)c2nc3ccccc3nc2[nH]1`, the Potency entry in assay [1], in assay [2], in [7] and in [4] was “inactive” each time. For the same molecule, the Potency in assay [5] was 56.2 µM (active); in [6] it was 26.7 µM (active).
As for `CN[C@H](CC(=O)O)C(=O)O`, the Potency entry in assay [1], in assay [2], in [7], in assay [4] and in assay [5] was “inactive” each time.
For `Nc1ccc(-c2ccc3ccccc3n2)cc1`, the Potency result (in assay [1]; in [2]; in [7]; in assay [4]; in the assay with Furin (Homo sapiens); in assay [8]) was “inactive” each time. The Potency entry in assay [9] was “inactive”. For the same molecule, the Potency was 39.8 µM (active) in [5] and 23.8 µM (active) in assay [6].
For `CC(C)Cn1c(=O)n(C)c(=O)c2[nH]cnc21`, the Potency entry in [1], in assay [2], in assay [5] and in [6] was “inactive” each time. The outcome in assay [3] was inactive. Also, in [4], the Potency was 4.23 µM (active).
As to `COc1cc(C(O)CO)ccc1O` (stereo not drawn), the Potency result in assay [1], in assay [2], in assay [7], in assay [4] and in assay [5] was “inactive” each time.
As for `COc1cc(/C=C(\C#N)C(=O)c2ccc(O)c(O)c2)cc(I)c1O`, the Potency entry in assay [1], in assay [2], in [7] and in [4] was “inactive” in each case. In [5], the Potency was 50.1 µM (active).
For `C[C@H]1CC2C3CCC4=CC(=O)C=C[C@]4(C)[C@@]3(Cl)[C@@H](O)C[C@]2(C)[C@@]1(O)C(=O)CO` (stereo partly drawn), the Potency entry in assay [1], in assay [2], in [4], in assay [5] and in assay [6] was “inactive” throughout. The outcome in [3] was inactive.
As to `c1ccc(C(NCc2cccnc2)(c2ccccc2)c2ccccc2)cc1`, the Potency entry in [1], in assay [2], in assay [7], in assay [4], in [5] and in assay [6] was “inactive” throughout.
Regarding `CC(=O)NCCc1c[nH]c2ccc(O)cc12`, the Potency entry in assay [1], in [2], in [7] and in assay [4] was “inactive” in each case.
Consider `NC(=Nc1ccccc1)NC(=O)c1nc(Cl)c(N)nc1N`, for which the Potency result in [1], in assay [2], in [7] and in assay [4] was “inactive” in each case. Also, the Potency in [5] is 56.2 µM (active).
`NCCCCN=C(N)N`: the Potency entry in assay [1], in [2], in assay [7], in assay [4] and in [5] was “inactive” in each case.
Take `CCCCCCCCCC[Si](C)(C)CCC(=O)NC(Cc1ccc(C)cc1)c1ccccc1` (stereo not drawn): the Potency entry in assay [1], in [2], in assay [4], in assay [5] and in [6] was “inactive” in each case. In addition, in assay [3], the outcome was inactive.
As for `N#C/C(=C\c1ccc(O)c(O)c1)C(=O)NCCc1ccccc1`, the Potency entry in [1], in [2], in assay [7] and in assay [4] was “inactive” throughout. Moreover, the Potency in [5] is 44.7 µM (active); in assay [6], 2.38 µM (active).
As for `COC(=O)C1=C(C)NC(C)=C([N+](=O)[O-])C1c1ccccc1C(F)(F)F` (stereo not drawn), the Potency result in assay [1], in assay [2], in assay [7], in [4] and in assay [5] was “inactive” in each case.
Regarding `CC(N)(C(=O)O)c1ccc(C(=O)O)cc1` (stereo not drawn), the Potency result in assay [1], in [2], in [4], in [5] and in assay [6] was “inactive” in each case. The result in assay [3] was inactive.
With `O=C(O)[C@H]1NCCC[C@H]1C(=O)O`, the Potency result in assay [1], in assay [2], in assay [7], in [4], in [5] and in assay [6] was “inactive” in each case.
Regarding `Cc1nc(N=Nc2cc(S(=O)(=O)O)c3cc([N+](=O)[O-])cc(S(=O)(=O)O)c3c2)c(COP(=O)(O)O)c(C=O)c1O`, the Potency result (in [1]; in [2]; in assay [7]; in [4]; in the assay with Furin (Homo sapiens)) was “inactive” each time. Besides, the Potency in [5] is 56.2 µM (active).
In the case of `CC(=O)O[C@H]1Cc2ccccc2N(C(N)=O)c2ccccc21`, the Potency entry in assay [1], in [2], in assay [7], in [4], in assay [5] and in assay [6] was “inactive” in each case.
Consider `C#CC(N)CCC(=O)O` (stereo not drawn), for which the Potency entry in assay [1], in [2], in assay [7], in [4] and in assay [5] was “inactive” each time.
On to `COc1ccc(-c2ccc(N)[n+](CCCC(=O)O)n2)cc1`, for which the Potency result in assay [1], in assay [2], in assay [7], in assay [4], in assay [5] and in assay [6] was “inactive” each time.
Regarding `O=c1onc2cnc3ccccc3n12`, the Potency result in assay [1], in [2], in [7] and in [4] was “inactive” in each case. For the same molecule, the results for the Potency in assay [5] and in [6] were 56.2 µM (active) and 26.7 µM (active), respectively.
Regarding `Oc1cc2c(cc1O)C(c1ccccc1)CNCC2` (stereo not drawn), the Potency result in assay [1], in assay [2], in [7] and in assay [4] was “inactive” each time. For the same molecule, the Potency in assay [5] was 44.7 µM (active).
With `CCCn1c(=O)c2[nH]c(C3CCCC3)nc2n(CCC)c1=O`, the Potency result in [1], in assay [2], in assay [7], in assay [4], in [5] and in assay [6] was “inactive” in each case.
Consider `CC(=O)[C@H]1CCC2C3CC=C4C[C@@H](OS(=O)(=O)O)CC[C@]4(C)C3CC[C@@]21C` (stereo partly drawn), for which the Potency result in assay [1], in [2], in [4], in [5] and in assay [6] was “inactive” each time. Moreover, the outcome in assay [3] was inactive.
As for `CCCC[C@@]1(C2CCCC2)Cc2cc(OCC(=O)O)c(Cl)c(Cl)c2C1=O`, the Potency result (in [1]; in assay [2]; in [7]; in assay [4]; in assay [5]; with Furin (Homo sapiens)) was “inactive” throughout.
As for `C[C@H](NC(=O)/C(C#N)=C/c1ccc(O)c(O)c1)c1ccccc1`, the Potency result in assay [1], in [2], in assay [7] and in assay [4] was “inactive” each time. Also, the Potency in assay [5] was 25.1 µM (active); in assay [6] it was 2.38 µM (active).
On to `CC1=C(C(=O)O)N2C(=O)[C@@H](NC(=O)C(N)C3=CCC=CC3)[C@H]2SC1` (stereo partly drawn), for which the Potency result in [1], in assay [2], in assay [7], in [4], in [5] and in assay [6] was “inactive” in each case.
